# ± gives the standard deviation of the averaged measurements. The full ranking holds about 33,000 sequences; the median of “E-score (dimensionless, -0.5 to 0.5)” is about -0.049, and the highest 2% start at about 0.37. The sample as a whole holds a higher share of the highest values than the screen did.
# Test system: T1, PmTbr T-box DNA-binding domain (GST fusion)
# T1 sequence: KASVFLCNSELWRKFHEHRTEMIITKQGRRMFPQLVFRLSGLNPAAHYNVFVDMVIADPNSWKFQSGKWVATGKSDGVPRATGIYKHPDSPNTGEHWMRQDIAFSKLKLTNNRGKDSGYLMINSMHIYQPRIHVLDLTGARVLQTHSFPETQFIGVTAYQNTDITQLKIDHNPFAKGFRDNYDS
# Experiment: PBM E-score of 8-mer (E-score (dimensionless, -0.5 to 0.5)); Tbr is Tbrain of the sea star Patiria miniata (Pm) or the sea urchin Strongylocentrotus purpuratus (Sp); higher = stronger binding preference
# Conditions: the construct has about 5 more residues each side
# Summary of the method: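 Using the Universal PBM Analysis Suite, every ungapped 8-mer received an enrichment E-score averaged over duplicate arrays. Probe intensities came from double-stranded Universal Agilent oligonucleotide arrays incubated with 200 nM GST-fused Tbr T-box DNA-binding domain in PBS (pH 7.5). That protein was expressed in BL21 E. coli at 20 °C and purified by glutathione affinity chromatography.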
row,Sequence,PBM E-score of 8-mer
1,CACTATAC,0.132 ± 0.073
2,CGCAACAG,0.0766 ± 0.031
3,CCGCTATC,0.177 ± 0.0022
4,ACACCCGC,0.376 ± 0.011
5,CGTGTTTC,0.126 ± 0.034
6,TCTTCCCA,0.114 ± 0.031
7,CTGTGCTA,0.0225 ± 0.0027
8,CCACATTA,0.126 ± 0.0023
9,CATTCGCA,0.3497 ± 0.0027
10,CGATGTCA,0.0984 ± 0.03
11,CTGACATC,-0.0976 ± 0.035
12,ACCGAATG,-0.119 ± 0.0097
13,ACGTGTTG,0.3744 ± 0.0004
14,TACCTCCA,-0.00358 ± 0.099
15,ATCGCACC,0.4642 ± 0.0032
16,AAGGTGAT,0.424 ± 0.021
17,CCACCTCA,0.229 ± 0.039
18,AACACTTA,0.42 ± 0.019
19,TATAGCAA,-0.0376 ± 0.033
20,TGAGGGAA,-0.0537 ± 0.066
21,GTCAACAA,0.293 ± 0.013
22,CGTGCTAG,0.287 ± 0.027

row,Sequence,PBM E-score of 8-mer
1,ATCACGAG,0.167 ± 0.054
2,AGGAGATG,-0.0689 ± 0.011
3,ATCAGGTG,0.404 ± 0.0092
4,GACCTTTA,-0.207 ± 0.088
5,AGAGCAAA,-0.099 ± 0.029
6,ACGTGTCC,0.0892 ± 0.034
7,CGTCGACA,0.26 ± 0.031
8,AATTCGCG,0.303 ± 0.035
9,CCGTGTGA,0.335 ± 0.015
10,ATCGTCAA,0.0469 ± 0.0067
11,CGGGTGTA,0.0538 ± 0.035
12,ATGTGAAA,0.287 ± 0.019
13,CACCTGAG,0.37535 ± 0.00034
14,GAACTGGA,-0.175 ± 0.037
15,GTATCCAC,0.0223 ± 0.03
16,ATGTGCGA,0.4691 ± 0.0032
17,CGAATTCC,-0.164 ± 0.079
18,CAGGTGCC,0.4 ± 0.0072
19,GAACCTTA,-0.144 ± 0.042
20,CTAGTAAG,-0.0596 ± 0.04
21,ATGTGTTC,0.156 ± 0.025
22,ATGTGCCA,0.375 ± 0.0048

row,Sequence,PBM E-score of 8-mer
1,ACACGTCT,0.355 ± 0.021
2,CACAACAG,0.161 ± 0.033
3,GCGTGAAC,0.405 ± 0.021
4,AGGTGCCC,0.0662 ± 0.046
5,AAGTGACT,0.092 ± 0.006
6,ATGTTACA,0.0933 ± 0.047
7,AACCTATA,-0.0111 ± 0.13
8,GGCAACAA,0.05 ± 0.0035
9,ACTGCGAG,0.179 ± 0.04
10,ACACATTA,0.264 ± 0.008
11,GATGCGAA,0.186 ± 0.038
12,GTGAGAAC,0.44 ± 0.0046
13,GCAGAAAA,-0.0494 ± 0.066
14,CTTAAGAC,-0.218 ± 0.055
15,ATTCCCAG,-0.25 ± 0.009
16,ATAAGGTG,0.387 ± 0.0095
17,AGCGCGAC,0.242 ± 0.003
18,CTTGTTAA,0.236 ± 0.09
19,CATGCGAA,0.108 ± 0.046
20,GCTTAAGC,-0.292 ± 0.0039
21,ACTCCTTC,0.0419 ± 0.014
22,AAGAGGTG,0.4261 ± 0.00096

row,Sequence,PBM E-score of 8-mer
1,GAAGTGAA,0.219 ± 0.011
2,AAAGGTGC,0.422 ± 0.015
3,GAATTCCC,0.0309 ± 0.029
4,GTCGACAA,0.295 ± 0.022
5,TGATACAA,0.126 ± 0.037
6,AACCTCAA,-0.113 ± 0.028
7,TGTGACAA,0.42 ± 0.028
8,AATGTTAT,-0.00229 ± 0.038
9,CACGCCAC,0.222 ± 0.04
10,GACGATCC,-0.0686 ± 0.12
11,CCAGGTCC,-0.114 ± 0.039
12,ACATCCGG,-0.0734 ± 0.061
13,GGTGCAAC,0.299 ± 0.033
14,AGTCGCAA,0.147 ± 0.026
15,AGCAGCGA,-0.0709 ± 0.041
16,CTCACATC,0.3693 ± 0.0021
17,AATTGGCA,0.247 ± 0.036
18,ATGGTGGC,0.271 ± 0.056
19,CATCAAGA,-0.245 ± 0.022
20,GCATCAAC,0.0651 ± 0.026
21,AGGCAAAT,-0.324 ± 0.053
22,CACCTATG,0.429 ± 0.011

row,Sequence,PBM E-score of 8-mer
1,CGGTAAAG,-0.102 ± 0.037
2,ATACTGAA,-0.116 ± 0.013
3,CAAGGTGC,0.4331 ± 0.00078
4,ATGGTGAC,0.262 ± 0.049
5,ATGCTAAC,0.0631 ± 0.061
6,ATCTTTTG,-0.2448 ± 0.0018
7,CTTCCACA,0.151 ± 0.069
8,AGGTGTCC,0.45 ± 0.0092
9,CACGCAAC,0.024 ± 0.02
10,CGGCCAGA,-0.215 ± 0.011
11,AGTGTTGG,0.3857 ± 0.0032
12,GTGATTGA,0.125 ± 0.042
13,GTCCAGGA,-0.195 ± 0.049
14,AGACCCCT,-0.245 ± 0.086
15,CTTAGCGA,0.184 ± 0.025
16,AATCTAAA,-0.0399 ± 0.05
17,AACTCAAC,-0.0361 ± 0.029
18,TAGGTTAA,-0.216 ± 0.0052
19,GAGTGCGC,-0.0278 ± 0.044
20,AGCAGGTG,0.414 ± 0.026
21,ACTAGGTC,-0.143 ± 0.0081

# From the supplement of paper PMC4166925
